From PubChem BioAssay
Rows were chosen to be rich in hits. Some 5.4% of all compounds tested hit in one or more screens of this group.
LASV entry inh = blocks Lassa virus binding to or entry into cells | Potency, µM (series often up to 37.9 µM), for the others: at the highest dose activity change, negative = inhibition, usual class: inhibitors | Lassa virus pseudotype entry inhibition, cell reporter | AID 540256 | hit rate 1.2% among 300,000; calls by dose curve; tested in HEK293 cells; note: nearly all actives have a fitted effect of over 50% in size
Marburg entry inh = inhibitors of Marburg virus binding or cell entry; hit rate 1.8% among 300,000; Potency, µM (doses to about 37.8 µM), for the others: at the top dose activity change, negative = inhibition, usual class: inhibitors; Marburg virus pseudotyped entry inhibition, cell reporter; calls by dose curve; tested in HEK293 cells
VACV Venus inh = inhibitors of vaccinia virus (Venus reporter) | Vaccinia virus Venus reporter expression, fluorescence | AID 720580 | hit rate 0.46% among 330,000 | Potency, µM (doses to about 36.5 µM), for inactives: at the highest dose activity change, negative = inhibition, actives largely listed as inhibitors; calls by dose curve; tested in A549 cells; note: nearly all actives have a fitted effect of over 30% in size
Sm TGR block = blocks Schistosoma mansoni thioredoxin glutathione reductase; purified TGR, DTNB reduction, TNB absorbance 405 nm; hit rate 3% among 360,000; Q962Y6; Potency, µM (doses to about 114 µM), for inactives: top-dose activity change, negative = inhibition, hits mostly inhibitors; active = well fitted inhibition curve with a large enough effect; inconclusive = small, poorly fitted or top-dose-only effect; inactive = no such curve, though single readings can be large or run the other way; note: nearly all actives have a fitted effect of over 60% in size
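Kinetic colorimetric format: TGR-catalysed, NADPH-driven DTNB reduction monitored via TNB absorbance. Enzyme dispensed at 20 nM; compound exposure 15 min at room temperature before reaction start.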
VACV mCherry inh = inhibitors of vaccinia virus infection (mCherry reporter signal). Vaccinia virus mCherry reporter infection, fluorescence. Potency, µM (titrated, usually from 36.5 µM), inactives show at the top dose activity change, negative = inhibition, usual class: inhibitors. hit rate 0.63% among 310,000. AID 720579; calls by dose curve; tested in A549 cells; note: nearly all actives have a fitted effect of over 35% in size
FMDV antiviral = foot and mouth disease virus antiviral activity; Potency, µM (top dose mostly 57.9 µM), for inactives: top-dose activity change, negative = inhibition, usual class: inhibitors; FMDV antiviral cell-based qHTS; AID 1159524; hit rate 1.2% among 410,000; calls by dose curve; tested in HEK293T cells; note: read-out not given here; nearly all actives have a fitted effect of over 45% in size
Numbers without * were called inactive; i = inactive; u = inconclusive; x = not tested or not shown; ! = not confirmed by another sample; [ ] = another dose, or the depositor's remark. % is set by controls: 0 for no effect and ±100 for the full control effect; potency is the fitted concentration of half-maximal effect.

SMILES	LASV entry inh	Marburg entry inh	VACV Venus inh	Sm TGR block	VACV mCherry inh	FMDV antiviral
COc1ccccc1Nc1c2c(nc3ccccc13)CCC2	u	u	-27%	0%	u	-26%
Cc1ccc(N(CN2C(=O)[C@H]3CC=CC[C@@H]3C2=O)C(=O)c2ccco2)cc1Cl	x	-20%	x	x	x	x
CN1CCN(C2CCN(Cc3ccc(O)c4ncccc34)CC2)CC1	x	x	x	1.6µM*	x	0%
O=C(c1ccco1)N1CCN(C(c2ccccc2Cl)c2nnnn2Cc2ccco2)CC1 (configuration not stated)	-29%	-29%	-5%	u	u	-14%
CCOC(=O)c1c(C)[nH]c(C(=O)COC(=O)/C=C/c2ccc(OC(F)F)cc2)c1C	-2%	-7%	-6%	21%	i	-9%
CCCCC(CC)C(=O)Oc1ccc(O)c(C(C)(C)C)c1 (configuration not stated)	10µM*	u	u	x	u	14%
Cc1cccc(NC(=O)CCn2nc(-c3ccccc3)c3ccccc3c2=O)c1	u	x	-6%	6%	-11%	-7%
Cc1cc(/C=C2/C(=O)NC(=O)N(c3ccc(Br)cc3)C2=O)c(C)n1C	7%	-3%	1%	u	-4%	-2%
Cc1cc(NC2CCCCC2)nc(NCc2ccccc2)n1	23µM*	12µM*	x	-19%	x	u
O=C(Cn1nc(-c2cccc(Cl)c2)ccc1=O)Nc1ccccc1Br	-7%	u	0%	3%[57.1 µM]	1%	-8%
COc1ccc(CNC(=O)c2nn(-c3ccccc3C)nc2CO)cc1	-26%[46.1 µM]	1%[46.1 µM]	3%	4%	11%	-24%
Cc1ccc(C(=O)/C=C/c2ccc(-c3ccc(C)cc3)o2)cc1	-26%	1%	-2%	u	-7%	2%
CC(C)[C@H](CO)Nc1nc(Nc2ccc(C(=O)O)c(Cl)c2)c2ncn(C(C)C)c2n1	x	x	x	x	x	-10%
COc1ccc(NC(=O)c2c(NCc3cccs3)sc3c2CCCCC3)cc1	-3%[46.1 µM]	x	1%	18µM*	-6%	58%
CCN(CC)c1ccc(/C=C2\C(=O)NC(=S)N(C)C2=O)o1	24%[46.1 µM]	u	143%	-34%	-9%	4%
COC(=O)C(C)(N)Cc1ccc(O)cc1 (configuration not stated)	u	2.8µM*!	-15%	-2%	-14%	-17%
COc1cccc(CNC(=O)c2ccc(CSc3nc4ccncc4n3Cc3cccc(C)c3)cc2)c1	x	u	-15%	5%	-10%	-14%
COC(=O)c1cccc(NC(=O)/C=C/c2ccc3c(c2)OCO3)c1	11µM*	u	u	5%	u	-3%
Cc1ccc(S(=O)(=O)C(CNC(=O)C(=O)NCCc2ccc(Cl)cc2)c2cccs2)cc1 (configuration not stated)	-12%[46.1 µM]	x	-22%	-13%	-11%	u
COc1cc(OC)c(N(C)C(=O)Cn2ncc3c([nH]c4ccccc43)c2=O)cc1Cl	-5%[46.1 µM]	x	-2%	1%	3%	-26%
Cc1ccc(C(=O)Nc2cc3ccccc3oc2=O)cc1	2.8µM*	u	-24%	18%	-4%	2µM*
CCCc1cc(NC(=O)CCl)n(-c2ccccc2)n1	u	u	-20%	10µM*	u	u
O=C(CSCc1ccccc1)N1CCN(c2ccc(F)cc2)CC1	5%	1%	-18%	16%	i	x
CSc1ccc(/C=C/c2cc(=O)c3ccccc3[nH]2)cc1	3%	u	-13%	-1%	-17%	-28%
Cc1ccsc1C(=O)N(Cc1cc2ccc(F)cc2nc1N1CCC(O)CC1)CC1CCCO1 (configuration not stated)	x	x	5%	x	-7%	0%
SMILES	LASV entry inh	Marburg entry inh	VACV Venus inh	Sm TGR block	VACV mCherry inh	FMDV antiviral
O=C(CSc1ccc(Cl)cc1)c1ccco1	-31%	-2%	-6%	5.6µM*	-10%	19%
Cc1onc(-c2ccccc2Cl)c1C(=O)NCc1nc(-c2ccc(C(F)(F)F)cc2)no1	10µM*	u	-20%	18%	u	u
N=c1c2c(n(Cc3ccc(Cl)cc3Cl)c3c1CCC3)CCCC2	4µM*	u	u	4%	x	-1%
Cc1ccccc1NC(=O)CSc1n[nH]c(-c2ccco2)n1	25%	-2%	-1%	5%	-19%	7%
O=C(Nc1ccc(CN2CCOCC2)cc1)c1ccc(-c2cccc(Cl)c2)o1	-26%	u	x	1%	x	35µM*
Cc1sc(NC(=O)c2ccco2)c(CN2CCC(C)CC2)c1C	-25%	u	-10%	-31%	i	-28%
Cc1cc(C(=O)CCl)c(C)n1-c1cccc(S(=O)(=O)N2CCOCC2)c1	-12%	u	8%	3.5µM*	5%	25µM*
O=C1C=C(O)c2ccccc2C1=O	x	x	2%	x	-9%	7%
CN1CCN(C(c2ccc(Cl)cc2)c2cc(Cl)c3cccnc3c2O)CC1 (configuration not stated)	10µM*	u	-25%	0.35µM*	-27%	-3%
Cc1ccc(C)c(S(=O)(=O)c2nnn3c2nc(N2CCCCC2)c2sccc23)c1	-33%[46.1 µM]	x	u	0%	-25%	0%
CCCCCCCn1c(=N)n(CC(O)c2ccco2)c2ccccc21 (configuration not stated)	u	2.8µM*	-23%	3%	u	-16%
O=C(Oc1cc(=O)oc2c1c(=O)n1c3c(cccc23)CC1)c1ccccc1	-14%	1%[46.1 µM]	6%	10µM*	i	22%
Cn1c(NC(=O)/C=C/c2ccco2)cc(=O)n(C)c1=O	u	u	-3%	28µM*	-1%	21%
CCN(CC)CCn1c(SCC(=O)NCCC2=CCCCC2)nc2c(sc3ccccc32)c1=O	8%[46.1 µM]	u	-16%	-2%	i	-8%
Cc1ccc(CNS(=O)(=O)c2ccc(C(F)(F)F)cc2)n1C	x	x	x	16µM*	x	45%
O=C(N/N=C/c1c(O)ccc2ccccc12)c1ccc(Br)o1	u	u	u	-2%	2.8µM*	55%
CCOc1cc(/C=C/C(=O)c2ccc(O)cc2)ccc1OCC(=O)N(C)C	u	-27%	u	-16%	u	u
Cc1ccc(Cn2c(/C=C/c3ccco3)nc3ccccc32)cc1	20%	u	10%	11µM*	-11%	2%
CS(=O)(=O)Nc1ccc(C2=NN(C(=O)c3ccco3)C(c3cccc(F)c3)C2)cc1 (configuration not stated)	u	11µM*	-23%	-20%	-8%	-14%
Cc1ccccc1C(=O)Oc1cc(N)n(S(C)(=O)=O)n1	-22%[46.1 µM]	-4%[46.1 µM]	-10%	0%	-3%	-1%
